“And” between values parts separate entries of the source, which are not always exact repeats. Identical values can stand only once. Some compounds were tested as several samples or in several runs, with calls that do not always agree. The source made the active and inactive calls. How the source made its calls: active means hit-call score of the fitted dose curve at least 0.9, where 1 is the maximum; inactive means score below 0.9.
How the values were obtained:
[1] = read-out: Interferon-inducible T-cell alpha chemoattractant (ITAC), CXCL11 (gene 6373); experiment: BSK_BE3C_ITAC: BioMAP Diversity Plus: BE3C Assay for Interferon-inducible T-cell alpha chemoattractant (ITAC) Biomarker Activity (AID 2284279); settings: primary human bronchial epithelial cells
Method in brief: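 ELISA for I-TAC in primary human bronchial epithelial cultures 24 h post-treatment, fitted relative to DMSO baseline in positive direction. Cytotoxicity checked in parallel cultures by sulforhodamine B protein staining.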

[2] = read-out: Interleukin-8 (IL8), CXCL8 (gene 3576); experiment: BSK_BE3C_IL8: BioMAP Diversity Plus: BE3C Assay for Interleukin-8 (IL8) Biomarker Activity (AID 2284280); settings: primary human bronchial epithelial cells
Method in brief: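 ELISA read-out of IL-8 in human lung bronchial epithelial primary cell cultures, 24 h post-dosing; endpoint analysed as signal increase relative to DMSO baseline.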

[3] = read-out: Epidermal growth factor receptor (EGFR), EGFR (gene 1956); experiment: BSK_BE3C_EGFR: BioMAP Diversity Plus: BE3C Assay for Epidermal growth factor receptor (EGFR) Biomarker Activity (AID 2284281); settings: primary human bronchial epithelial cells
Method in brief: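 Primary human lung bronchial epithelial cells; compound, 24 h; EGFR measured by ELISA; positive-direction fit vs DMSO baseline.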

[4] = read-out: KRT18 (gene 3875); experiment: BSK_BE3C_Keratin818: BioMAP Diversity Plus: BE3C Assay for Keratin 818 Biomarker Activity (AID 2284282); settings: primary human bronchial epithelial cells
Method in brief: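 Chemicals are added to human lung bronchial epithelial primary cells (BE3C system) and incubated 24 h. Keratin 8/18 is then measured by ELISA, with parallel SRB total-protein staining gauging overt cytotoxicity.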

[5] = read-out: Matrix Metallopeptidase 9 (MMP9), MMP9 (gene 4318); experiment: BSK_BE3C_MMP9: BioMAP Diversity Plus: BE3C Assay for Matrix Metallopeptidase 9 (MMP9) Biomarker Activity (AID 2284283); settings: primary human bronchial epithelial cells
Method in brief: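 MMP9 is measured by ELISA after a 24 h compound exposure of primary human bronchial epithelial cultures. Parallel SRB staining gives overt cytotoxicity. Values fitted in the positive direction against DMSO.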

[6] = read-out: Plasminogen activator inhibitor-1 (PAI1), SERPINE1 (gene 5054); experiment: BSK_CASM3C_PAI1: BioMAP Diversity Plus: CASM3C Assay for Plasminogen activator inhibitor-1 (PAI1) Biomarker Activity (AID 2284284); settings: primary human coronary artery smooth muscle cells;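 further: PAI-1 protein level measured by ELISA 24 h after dosing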
[7] = read-out: Monocyte Chemoattractant Protein-1 (MCP1), CCL2 (gene 6347); experiment: BSK_hDFCGF_MCP1: BioMAP Diversity Plus: hDFCGF Assay for Monocyte Chemoattractant Protein-1 (MCP1) Biomarker Activity (AID 2284285); settings: primary human foreskin fibroblasts
Method in brief: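 Human foreskin fibroblasts (hDFCGF system) were exposed to compound and secreted MCP-1 was measured by ELISA after 24 hours. Activity was fitted relative to DMSO. Cytotoxicity was checked by SRB total-protein staining in parallel cultures.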

[8] = read-out: Vascular cell adhesion molecule 1 (VCAM1), VCAM1 (gene 7412); experiment: BSK_IMphg_VCAM1: BioMAP Diversity Plus: IMphg Assay for Vascular cell adhesion molecule 1 (VCAM1) Biomarker Activity (AID 2284286); settings: primary human endothelial cells with macrophages
Method in brief: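 Human venular endothelial cells co-cultured with macrophages; VCAM-1 quantified by ELISA 24 h after dosing, fitted in the positive direction against DMSO. Cytotoxicity was checked in parallel cultures by SRB total-protein staining (0.1% SRB after 10% TCA fixation, 560 nm).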

[9] = read-out: Intercellular Adhesion Molecule 1 (ICAM1), ICAM1 (gene 3383); experiment: BSK_hDFCGF_ICAM1: BioMAP Diversity Plus: hDFCGF Assay for Intercellular Adhesion Molecule 1 (ICAM1) Biomarker Activity (AID 2284287); settings: primary human foreskin fibroblasts
Method in brief: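 Primary human foreskin fibroblasts (hDFCGF system) dosed with chemical; ICAM-1 quantified by ELISA at 24 h relative to DMSO. Parallel SRB total-protein staining to assess overt cytotoxicity.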

[10] = read-out: CD40, CD40 (gene 958); experiment: BSK_IMphg_CD40: BioMAP Diversity Plus: IMphg Assay for CD40 Biomarker Activity (AID 2284288); settings: primary human endothelial cells with macrophages
Method in brief: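 Venular endothelial cells co-cultured with macrophages (human primary), CD40 measured by ELISA 24 h after dosing. Positive-direction fit vs DMSO baseline; cytotoxicity tracked by SRB total-protein staining in parallel cultures.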

SMILES | outcome [1] | outcome [2] | outcome [3] | outcome [4] | AC50 [5] | outcome [5] | outcome [6] | outcome [7] | outcome [8] | outcome [9] | outcome [10] | AC50 [1] | AC50 [2] | AC50 [3] | AC50 [7] | AC50 [8] | AC50 [10] | AC50 [9]
O=C(O)C(F)(F)C(F)(F)C(F)(F)OC(F)(C(F)(F)F)C(F)(F)F | inactive | inactive | inactive | inactive | 6.87 µM (active) | inactive | inactive | inactive | inactive | inactive | inactive |  |  |  |  |  |  | 
CCN(CCO)S(=O)(=O)C(F)(F)C(F)(F)C(F)(F)C(F)(F)C(F)(F)C(F)(F)C(F)(F)C(F)(F)F |  |  |  | inactive | 21.5 µM (active) and 43.3 µM (active) |  | inactive |  | inactive | inactive | inactive | 47.1 µM (active) and 42.6 µM (active) | 19.3 µM (active) and 11.8 µM (active) | 23.2 µM (active) and 13.9 µM (active) | 32.7 µM (active) and 30 µM (active) | 39 µM (active) | 36.9 µM (active) | 
C=CC(=O)OCCC(F)(F)C(F)(F)C(F)(F)C(F)(F)F | inactive | inactive | inactive | inactive |  | inactive | inactive | inactive | inactive |  | inactive |  |  |  | 20.3 µM (active) |  |  | 30 µM (active) and 38.2 µM (active)
NS(=O)(=O)C(F)(F)C(F)(F)C(F)(F)C(F)(F)C(F)(F)C(F)(F)F | inactive |  | inactive | inactive | 13.9 µM (active) and 15 µM (active) |  | inactive | inactive | inactive | inactive |  | 30 µM (active) | 25.1 µM (active) and 15.2 µM (active) |  |  |  | 39.5 µM (active) and 25.4 µM (active) | 
CO[Si](C)(CCC(F)(F)C(F)(F)C(F)(F)C(F)(F)C(F)(F)C(F)(F)F)OC | inactive | inactive | inactive | inactive |  | inactive | inactive | inactive | inactive | inactive | inactive |  |  |  |  |  |  | 
NC(=O)C(F)(F)C(F)(F)C(F)(F)C(F)(F)C(N)=O | inactive | inactive | inactive | inactive |  | inactive | inactive | inactive | inactive | inactive | inactive |  |  |  |  |  |  | 17.6 µM (active)
COC(F)(C(F)F)C(F)(F)F (stereo not given) | inactive | inactive | inactive | inactive |  | inactive | inactive | inactive | inactive | inactive | inactive |  |  |  |  |  |  | 
O=C(O)C(F)(F)OC(F)(F)C(F)(F)OC(F)(F)C(F)(F)OC(F)(F)F | inactive | inactive | inactive | inactive | 1.47 µM (active) | inactive | inactive | inactive | inactive | inactive | inactive |  |  |  |  |  |  | 
O=C(Cl)C(F)(F)C(F)(F)C(F)(F)C(F)(F)C(F)(F)C(F)(F)C(F)(F)F | inactive | inactive | inactive | inactive |  | inactive | inactive | inactive | inactive | inactive | inactive |  | 15.9 µM (active) |  |  |  |  | 
NC(=O)C(F)(F)C(F)(F)C(F)(F)F | inactive | inactive | inactive | inactive |  | inactive | inactive | inactive | inactive | inactive | inactive |  |  |  |  |  |  | 
CNS(=O)(=O)C(F)(F)C(F)(F)C(F)(F)C(F)(F)C(F)(F)C(F)(F)C(F)(F)C(F)(F)F | inactive |  | inactive | inactive | 4.25 µM (active) and 373 nM (active) |  | inactive | inactive | inactive | inactive | inactive |  | 30 µM (active) and 2.67 µM (active) |  |  | 16.3 µM (active) |  | 36.8 µM (active)
